Results as given in PubChem BioAssay.

Experiment: TLR3 IRF3 reporter activation blockers – cell-based, poly I:C stimulus, luciferase, 10K MLSCN set, primary screen (AID 602277)
Conditions: HEK293-TLR3 RL24 IRF3 luciferase reporter, at 10 µM, stronger effect = higher value;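 active = inhibition of the reporter signal at or above 50%; inactive = inhibition below 50%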

inhibition, inactive:
CCN(CC)C(=O)c1sc2nc(-c3cccs3)cc(-c3cccs3)c2c1N 23.7%
Cc1ccc(-c2nnc(-c3cccc(Br)c3)o2)cc1 -64%
CCCCOc1ccc(C(=O)Nc2ccc(N3CCN(C(C)=O)CC3)cc2)cc1 2.99%
CCN(CC)CCNC(=O)c1ccc(NC(C)=O)cc1 42.8%
COC(=O)c1ccccc1NC(=O)CSc1nnc(-c2ccncc2)o1 19.8%
CN(C)C(CN1C(=O)C2CC=CCC2C1=O)c1cn(C)c2ccccc12 (configuration not stated) 46.8%
CCOc1cc(C2Nc3ccccc3C(=O)N2c2ccccc2OC)ccc1O (configuration not stated) -13.2%
Cc1cn2c(-c3ccncc3)nnc2s1 19.6%
COc1ccc(/C(O)=C2/C(=O)C(=O)N(CCN(C)C)C2c2ccccn2)cc1OC (configuration not stated) 5.99%
Cc1oc2nc(SCCCC(=O)NCCCO)nc(N)c2c1C 12.8%
C[C@@H]1CCC[C@H](C)N1NC(=O)c1ccc(Cl)c(S(N)(=O)=O)c1 20%
O=C(CCCN1C(=O)c2ccccc2C1=O)N1CCC(c2ccccc2)C1 (configuration not stated) -11.3%
O=C1C2CC=C(Cl)CC2C(=O)N1CNc1ccccn1 (configuration not stated) 18.2%
COCCNC(=O)c1c(N)n(/N=C/c2cccs2)c2nc3ccccc3nc12 -26.9%
COC(=O)CC1SC(=O)NC1=O (configuration not stated) 8.22%
N#Cc1nc(COc2ccc(Br)cc2)oc1N1CCCC1 1.37%
CCOC(=O)C1CCN(C(C)=C2C(=O)c3ccccc3C2=O)CC1 16.6%
